Data: the supplement of paper PMC10849652
Targets with a hit are over-represented here; the source holds about 7,900 in all. About 0.6% of all pairs of compound and target were hits. A number with no mark means an inactive call.

What was measured:
Assay in all cases: log2 fold change, soluble protein after heating vs DMSO (PISA); higher = thermal stabilisation; K562 cells, 10 uM, 30 min; active = over 0.2 and 3.5 SD of the protein, either way, in both replicates (recomputed)
erlotinib = compound: C#Cc1cccc(Nc2ncnc3cc(OCCOC)c(OCCOC)cc23)c1 [erlotinib]
Summary of the method: (§1)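 Soluble protein was quantified by TMTpro 16plex LC-MS/MS after channel sums were equalised. It was obtained as the supernatant after 21,000xg for 90 min from pooled aliquots of K562 cells (2×10^6 cells/mL, 10 μM compound, 30 min) heated for 3 min across 48°C-58°C and extracted in PBS with 0.5% NP-40 at 4°C. Thermal stability values are relative to control samples and come from duplicates. They are given as log2 fold changes.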

[1] = compound: C/C(=N\NC(=O)C1=CC(=CC=C1)S(=O)(=O)N2CCOCC2)/C3=C(C=CC(=C3)Cl)O
Summary of the method: as §1

[2] = compound: C1=CC(=C(C=C1Cl)C2=NC3=NC=CN=C3C(=N2)NC4=CC=NC=C4)F
Summary of the method: as §1

[3] = compound: C1=CC(=CC=C1C2=NC3=C(N2)C=C(C=C3)C(=O)N)OC4=CC=C(C=C4)Cl
Summary of the method: as §1

[4] = compound: C1=CC2=C(C=CC(=C2)/C=C\3/C(=O)NC(=NCC4=CC=CS4)S3)N=C1
Summary of the method: as §1

[5] = compound: C1=CC2=NC=CN=C2C=C1/C=C/3\C(=O)NC(=O)S3
Summary of the method: as §1

[6] = compound: C1=CC=C(C=C1)C2=NC(=C(N2)C3=CC=NC=C3)C4=CC(=C(C=C4)Cl)O
Summary of the method: as §1

[7] = compound: C1=CC=C2C(=C1)C3=NNC4=CC=CC(=C43)C2=O
Summary of the method: as §1

[8] = compound: C1CCN(C1)C(=O)NC2=CC=CC(=C2)NC3=NC=C(C(=N3)NCCC4=CN=CN4)Br
Summary of the method: as §1

[9] = compound: C1CN(CCC1(CC2=CC=C(C=C2)Cl)N)C3=NC=NC4=C3C=CN4
Summary of the method: as §1

Chain of UniProt Q9BZL6 (Q9BZL6 whole entry, looked up): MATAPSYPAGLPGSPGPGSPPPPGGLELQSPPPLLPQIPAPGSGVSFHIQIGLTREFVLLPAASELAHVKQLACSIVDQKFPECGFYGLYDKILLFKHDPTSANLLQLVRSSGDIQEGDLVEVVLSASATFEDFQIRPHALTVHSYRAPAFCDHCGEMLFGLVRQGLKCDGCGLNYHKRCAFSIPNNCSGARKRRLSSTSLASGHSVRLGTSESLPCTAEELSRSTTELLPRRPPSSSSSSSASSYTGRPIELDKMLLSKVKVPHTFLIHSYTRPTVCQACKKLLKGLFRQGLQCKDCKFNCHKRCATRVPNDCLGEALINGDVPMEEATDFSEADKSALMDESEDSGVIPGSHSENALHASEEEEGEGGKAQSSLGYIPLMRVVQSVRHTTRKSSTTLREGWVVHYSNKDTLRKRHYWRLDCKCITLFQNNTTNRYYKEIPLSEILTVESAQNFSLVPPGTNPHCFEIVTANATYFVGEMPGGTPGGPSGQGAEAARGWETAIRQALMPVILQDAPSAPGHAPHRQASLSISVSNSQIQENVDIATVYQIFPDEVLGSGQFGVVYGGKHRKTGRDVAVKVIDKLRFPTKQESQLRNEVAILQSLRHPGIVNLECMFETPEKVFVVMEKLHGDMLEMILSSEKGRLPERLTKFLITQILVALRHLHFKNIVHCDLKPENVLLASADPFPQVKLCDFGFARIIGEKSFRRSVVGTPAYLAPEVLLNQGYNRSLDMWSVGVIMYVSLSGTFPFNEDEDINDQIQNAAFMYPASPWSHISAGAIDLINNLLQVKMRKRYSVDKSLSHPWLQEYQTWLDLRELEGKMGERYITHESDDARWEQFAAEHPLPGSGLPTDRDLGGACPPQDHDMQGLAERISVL
Chain of UniProt Q86W56 (Q86W56 whole entry, looked up): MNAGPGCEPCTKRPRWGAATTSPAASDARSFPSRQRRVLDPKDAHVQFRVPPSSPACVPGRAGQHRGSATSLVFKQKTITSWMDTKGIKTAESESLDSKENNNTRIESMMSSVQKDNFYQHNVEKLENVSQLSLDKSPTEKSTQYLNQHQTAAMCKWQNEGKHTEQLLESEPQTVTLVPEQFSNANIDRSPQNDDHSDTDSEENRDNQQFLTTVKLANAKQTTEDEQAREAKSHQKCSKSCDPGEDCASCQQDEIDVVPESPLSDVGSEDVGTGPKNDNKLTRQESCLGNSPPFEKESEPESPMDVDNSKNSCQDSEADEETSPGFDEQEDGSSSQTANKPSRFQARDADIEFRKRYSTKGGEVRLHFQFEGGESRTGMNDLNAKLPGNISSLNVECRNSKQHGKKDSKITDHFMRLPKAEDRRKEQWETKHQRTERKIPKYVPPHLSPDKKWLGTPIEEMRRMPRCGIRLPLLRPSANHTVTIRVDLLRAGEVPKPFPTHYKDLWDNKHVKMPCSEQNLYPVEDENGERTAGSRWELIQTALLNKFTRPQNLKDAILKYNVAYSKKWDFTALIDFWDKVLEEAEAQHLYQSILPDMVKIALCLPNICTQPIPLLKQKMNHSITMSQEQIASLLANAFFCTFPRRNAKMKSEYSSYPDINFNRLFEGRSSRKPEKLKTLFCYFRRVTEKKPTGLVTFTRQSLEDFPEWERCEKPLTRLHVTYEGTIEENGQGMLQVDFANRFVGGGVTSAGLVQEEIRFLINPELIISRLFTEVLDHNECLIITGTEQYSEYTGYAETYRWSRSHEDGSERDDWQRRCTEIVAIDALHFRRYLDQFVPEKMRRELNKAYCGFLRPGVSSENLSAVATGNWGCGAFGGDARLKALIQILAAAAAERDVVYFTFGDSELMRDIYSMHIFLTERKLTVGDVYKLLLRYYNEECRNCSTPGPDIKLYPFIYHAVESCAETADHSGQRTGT
Chain of UniProt Q6P4A8 (Q6P4A8 whole entry, looked up): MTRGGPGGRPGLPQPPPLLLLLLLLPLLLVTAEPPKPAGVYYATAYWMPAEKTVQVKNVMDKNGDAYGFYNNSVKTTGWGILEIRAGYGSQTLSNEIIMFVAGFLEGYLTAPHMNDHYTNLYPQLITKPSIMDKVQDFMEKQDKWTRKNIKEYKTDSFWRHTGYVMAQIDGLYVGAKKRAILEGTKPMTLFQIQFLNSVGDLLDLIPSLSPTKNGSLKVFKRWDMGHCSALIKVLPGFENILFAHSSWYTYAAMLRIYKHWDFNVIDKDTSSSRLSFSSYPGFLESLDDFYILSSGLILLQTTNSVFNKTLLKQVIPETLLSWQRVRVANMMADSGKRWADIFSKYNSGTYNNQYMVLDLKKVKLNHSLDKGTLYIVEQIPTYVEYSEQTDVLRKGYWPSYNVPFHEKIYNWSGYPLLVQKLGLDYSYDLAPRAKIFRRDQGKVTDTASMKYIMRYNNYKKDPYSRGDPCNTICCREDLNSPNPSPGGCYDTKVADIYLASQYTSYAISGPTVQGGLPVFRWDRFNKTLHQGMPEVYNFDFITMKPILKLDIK
Chain of UniProt O95602 (O95602 whole entry, looked up): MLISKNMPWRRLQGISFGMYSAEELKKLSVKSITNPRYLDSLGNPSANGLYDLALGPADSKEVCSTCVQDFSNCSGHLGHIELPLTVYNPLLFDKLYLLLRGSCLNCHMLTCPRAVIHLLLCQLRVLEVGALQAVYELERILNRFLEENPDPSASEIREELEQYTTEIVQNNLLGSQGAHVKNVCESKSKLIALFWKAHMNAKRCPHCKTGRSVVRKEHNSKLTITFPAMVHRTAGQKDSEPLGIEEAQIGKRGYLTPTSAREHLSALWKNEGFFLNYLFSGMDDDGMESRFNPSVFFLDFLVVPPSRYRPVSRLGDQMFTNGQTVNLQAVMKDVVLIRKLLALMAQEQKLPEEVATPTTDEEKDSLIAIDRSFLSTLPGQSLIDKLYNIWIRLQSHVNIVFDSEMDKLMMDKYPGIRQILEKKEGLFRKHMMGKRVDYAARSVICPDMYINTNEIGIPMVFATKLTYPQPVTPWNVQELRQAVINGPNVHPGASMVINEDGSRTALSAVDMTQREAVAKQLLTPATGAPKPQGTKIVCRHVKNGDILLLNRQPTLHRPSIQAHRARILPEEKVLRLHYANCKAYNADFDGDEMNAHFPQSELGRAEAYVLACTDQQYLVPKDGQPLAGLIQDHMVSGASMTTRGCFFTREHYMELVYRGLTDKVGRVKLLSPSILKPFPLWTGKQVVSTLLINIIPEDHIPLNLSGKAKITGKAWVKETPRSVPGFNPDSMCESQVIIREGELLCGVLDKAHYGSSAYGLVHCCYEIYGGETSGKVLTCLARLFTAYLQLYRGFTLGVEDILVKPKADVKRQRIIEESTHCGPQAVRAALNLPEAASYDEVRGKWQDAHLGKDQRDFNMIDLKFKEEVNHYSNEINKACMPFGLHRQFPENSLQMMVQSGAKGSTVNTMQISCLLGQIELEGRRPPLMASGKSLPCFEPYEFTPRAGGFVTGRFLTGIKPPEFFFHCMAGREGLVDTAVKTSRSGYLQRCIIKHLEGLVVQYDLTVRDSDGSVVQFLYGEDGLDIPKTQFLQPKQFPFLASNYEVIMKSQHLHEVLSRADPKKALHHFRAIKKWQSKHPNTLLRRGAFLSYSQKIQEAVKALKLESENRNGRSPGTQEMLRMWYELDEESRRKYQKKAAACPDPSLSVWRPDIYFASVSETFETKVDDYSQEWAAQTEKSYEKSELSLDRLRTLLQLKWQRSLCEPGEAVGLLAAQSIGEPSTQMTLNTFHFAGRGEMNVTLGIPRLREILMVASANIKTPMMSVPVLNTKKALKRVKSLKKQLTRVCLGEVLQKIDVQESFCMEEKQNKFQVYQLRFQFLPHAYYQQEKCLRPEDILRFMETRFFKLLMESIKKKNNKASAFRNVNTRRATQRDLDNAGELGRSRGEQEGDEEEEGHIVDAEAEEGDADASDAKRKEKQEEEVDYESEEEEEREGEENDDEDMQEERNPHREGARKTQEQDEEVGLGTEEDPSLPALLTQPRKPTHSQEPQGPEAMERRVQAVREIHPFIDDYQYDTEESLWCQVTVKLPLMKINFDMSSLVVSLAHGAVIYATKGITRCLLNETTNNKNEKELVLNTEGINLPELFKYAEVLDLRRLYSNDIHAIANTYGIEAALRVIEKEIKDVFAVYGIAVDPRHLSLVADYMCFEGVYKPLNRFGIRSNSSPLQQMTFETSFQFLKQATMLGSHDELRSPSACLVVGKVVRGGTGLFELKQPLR
Chain of UniProt Q8NHP8 (Q8NHP8 whole entry, looked up): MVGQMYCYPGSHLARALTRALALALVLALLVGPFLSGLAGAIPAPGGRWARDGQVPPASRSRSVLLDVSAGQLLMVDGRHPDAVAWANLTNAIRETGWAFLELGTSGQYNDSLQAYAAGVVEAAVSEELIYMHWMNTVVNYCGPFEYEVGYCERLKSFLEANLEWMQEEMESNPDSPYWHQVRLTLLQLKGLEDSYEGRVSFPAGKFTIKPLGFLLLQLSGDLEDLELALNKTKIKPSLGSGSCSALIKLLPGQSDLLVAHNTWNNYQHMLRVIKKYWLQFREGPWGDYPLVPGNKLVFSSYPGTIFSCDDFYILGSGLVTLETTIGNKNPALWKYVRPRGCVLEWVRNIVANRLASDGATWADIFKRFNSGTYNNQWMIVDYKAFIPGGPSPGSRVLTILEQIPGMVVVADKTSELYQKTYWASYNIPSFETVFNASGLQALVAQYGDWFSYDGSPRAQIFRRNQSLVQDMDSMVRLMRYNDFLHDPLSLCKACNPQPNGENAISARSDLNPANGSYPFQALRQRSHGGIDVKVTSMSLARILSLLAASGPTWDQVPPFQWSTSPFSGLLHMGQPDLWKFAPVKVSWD
Chain of UniProt Q7RTV0 (Q7RTV0 whole entry, looked up): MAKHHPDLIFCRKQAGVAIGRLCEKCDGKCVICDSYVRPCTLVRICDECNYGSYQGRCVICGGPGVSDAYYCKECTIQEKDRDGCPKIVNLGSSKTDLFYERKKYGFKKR
Chain of UniProt P28072 (P28072 whole entry, looked up): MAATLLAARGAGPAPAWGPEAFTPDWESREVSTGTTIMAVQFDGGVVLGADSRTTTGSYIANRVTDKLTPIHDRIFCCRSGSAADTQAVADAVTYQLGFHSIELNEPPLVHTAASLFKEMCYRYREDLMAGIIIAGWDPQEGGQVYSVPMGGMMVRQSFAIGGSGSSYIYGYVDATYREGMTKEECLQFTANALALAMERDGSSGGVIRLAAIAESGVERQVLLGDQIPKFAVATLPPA

Target | log2 fold change (erlotinib) | log2 fold change [1] | log2 fold change [2] | log2 fold change [3] | log2 fold change [4] | log2 fold change [5] | log2 fold change [6] | log2 fold change [7] | log2 fold change [8] | log2 fold change [9]
PRPSAP2 (UniProt O60256) | 0.053 | 0.033 | -0.017 | -0.028 | -0.06 | 0.017 | -0.006 | 0.029 | -0.02 | 0.009
PRKCQ (UniProt Q04759) | 0.036 | 0.047 | 0.024 | 0.03 | 0.093 | 0.012 | 0.012 | -0.008 | -0.007 | -0.061
PSMC4 (UniProt P43686) | -0.05 | -0.092 | -0.052 | -0.004 | -0.023 | -0.032 | -0.011 | 0.006 | 0.04 | -0.041
PRKD2 isoform 3 (UniProt Q9BZL6) | 0.04 | 0.214 | 0.022 | 0.055 | 0.003 | 0.004 | -0.126 | -0.347 | -0.04 | -0.075
PLBD2 (UniProt Q8NHP8) | -0.022 | -0.048 | 0.026 | 0.01 | 0.009 | 0.037 | 0.01 | -0.02 | -0.018 | 0.018
PPP2R5C isoform 4 (UniProt Q13362) | 0.036 | -0.022 | 0.218 | -0.025 | -0.039 | -0.004 | -0.029 | -0.015 | 0 | 0.019
PHF5A (UniProt Q7RTV0) | 0.008 | -0.005 | 0.03 | -0.034 | -0.049 | 0.017 | -0.03 | -0.05 | -0.02 | 0.022
PYGL (UniProt P06737) | -0.012 | -0.008 | 0.001 | 0.037 | 0.047 | -0.007 | -0.02 | 0.008 | -0.004 | 0.08
PRKAR1A (UniProt P10644) | 0.078 | -0.084 | -0.037 | -0.027 | 0.116 | 0.018 | 0.066 | 0.139 | 0.128 | -0.017
PDCD2L (UniProt Q9BRP1) | -0.051 | 0.226 | 0.128 | 0.03 | 0.006 | -0.03 | -0.078 | -0.001 | -0.071 | -0.036
POLR1A (UniProt O95602) | -0.055 | -0.236 | 0.031 | 0.058 | 0.04 | 0.005 | 0.079 | -0.096 | 0 | 0.125
PPIL4 (UniProt Q8WUA2) | 0.011 | 0.056 | -0.049 | 0.043 | -0.023 | 0 | 0.04 | -0.009 | -0.06 | -0.044
POLA1 (UniProt P09884) | 0.03 | 0.038 | 0.042 | -0.023 | -0.032 | 0 | -0.013 | 0.021 | 0.006 | -0.022
PLBD1 (UniProt Q6P4A8) | 0.05 | -0.008 | 0.024 | 0.037 | 0.09 | 0.024 | 0.036 | -0.01 | 0.037 | 0.009
PLA2G15 (UniProt Q8NCC3) | 0.064 | 0.004 | 0.038 | -0.02 | 0.026 | 0.035 | -0.007 | 0.021 | 0.01 | 0.052
PIP4K2B (UniProt P78356) | 0.16 | -0.022 | 0.082 | -0.083 | 0.017 | 0.244 | 0.104 | 0.096 | 0.13 | 0.037
PIGG (UniProt Q5H8A4) | -0.002 | 0.016 | -0.009 | 0.027 | 0.023 | 0.014 | -0.013 | -0.003 | -0.016 | 0.067
PARG (UniProt Q86W56) | 0.063 | 0.067 | 0.034 | -0.015 | 0.063 | 0.059 | 0.043 | 0.063 | -0.079 | -0.071
PARN (UniProt O95453) | 0 | 0.052 | 0.08 | -0.008 | -0.028 | 0.034 | -0.019 | -0.001 | -0.02 | 0.109
PMPCA (UniProt Q10713) | -0.014 | 0.005 | 0.064 | 0.016 | 0.03 | -0.014 | 0.07 | 0.065 | -0.026 | 0.011
PKN1 isoform 2 (UniProt Q16512) | 0.018 | 0.088 | 0.064 | 0.055 | 0.059 | 0 | 0.011 | 0 | -0.061 | -0.326 (active)
PSMB4 (UniProt P28070) | -0.056 | -0.024 | -0.003 | 0.001 | -0.024 | -0.035 | -0.028 | 0.001 | 0.008 | 0.037
POLR2D (UniProt O15514) | -0.153 | -0.048 | 0.138 | 0.204 | 0.06 | 0.087 | -0.049 | -0.011 | 0.058 | 0.064
PSMB6 (UniProt P28072) | -0.067 | -0.079 | -0.024 | -0.001 | -0.068 | -0.006 | -0.046 | -0.012 | 0.011 | 0.042
POLR2C (UniProt P19387) | 0.05 | 0.037 | -0.006 | -0.051 | -0.038 | -0.053 | 0.172 | 0.001 | 0.117 | 0
PLIN2 (UniProt Q99541) | 0.033 | 0.028 | 0.043 | -0.038 | 0.023 | 0.101 | 0 | -0.089 | 0.028 | -0.068
PRPF38B (UniProt Q5VTL8) | -0.016 | 0.022 | -0.049 | 0.082 | -0.184 | -0.085 | -0.027 | -0.146 | -0.018 | -0.054
PDIK1L (UniProt Q8N165) | -0.075 | 0.083 | -0.031 | -0.052 | 0.034 | 0.115 | -0.034 | 0.197 | 0.023 | -0.007
PIP4P1 isoform 2 (UniProt Q86T03) | 0.057 | 0.001 | 0.052 | -0.014 | -0.104 | 0.068 | 0.002 | 0.035 | -0.028 | 0.101
PRPF31 (UniProt Q8WWY3) | 0.105 | 0.194 | 0.05 | 0 | 0.217 | 0 | 0.027 | 0.076 | -0.067 | 0.129
